Test results taken from PubChem BioAssay (NCI).
About 83,000 compounds went through this panel and 20% of them were active in at least one assay; those are over-represented in the sample as a whole.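 Treatment: one concentration, 48 hours, 96-well format. Scoring: percent growth, with anything below 10 considered active.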 A number with no mark means an inactive call. Calls of active or inactive are those of the source.

System: A549/ATCC NSCLC
Test: NCI-60 one-dose screen, 48 h (100 = growth as untreated, 0 = no growth, -100 = all killed)
Conditions: 10 µM unless noted

Compound	growth
S=C(Sc1ccc(Cl)cc1)Sc1ccc(Cl)cc1	45.5%
O=C(O)c1ccc([N+](=O)[O-])cc1S(=O)(=O)O	97.2%
O=C(O)CC1=CCCCC1	98.5%
O=C1C=C[C@H](O)[C@@]2(CO)O[C@@H]12	144%
NC(=O)NCCO	93%
O=C(O)C1CCCN1C(=O)OCc1ccccc1 (stereo not drawn)	93.7%
C=CC(C)(C)n1cc(C2=C(O)C(=O)C(c3cn(C(C)(C)C=C)c4ccccc34)=C(O)C2=O)c2ccccc21	89.4%
COC(=O)c1cccc([N+](=O)[O-])c1	94.9%
CCOC(=O)C(=O)CC(=O)c1ccccc1	96.5%
O=Cc1ccc(F)cc1	108%
CC(CC(CCC(=O)O)(c1ccccc1)c1ccccc1)N(C)C (stereo not drawn)	89.8%
Cc1ccc(S(=O)(=O)Oc2ccc3sc4c(CO)ccc(NCCN(C)C)c4c(=O)c3c2)cc1	-70.9% [100 µM] (active)
O=C(OCC1CCCO1)c1ccc([N+](=O)[O-])cc1 (stereo not drawn)	90.9%
COc1ccc(Br)c2c1C(=O)CC2	122%
CC(=O)N(C(C)=O)c1ccc(C)cc1	104%
CC1(C)C2CCC1(C)C1(C2)OCCS1 (stereo not drawn)	99%

Compound	growth
O=c1n(CC2CO2)c(=O)n(CC2CO2)n1CC1CO1 (stereo not drawn)	49.4%
O=C(O)c1c[nH]c2ccccc2c1=O	104%
Cc1[nH]n(-c2ccccc2)c(=O)c1C=NC(=S)C(N)=S	93.6%
CC(=O)N(C)N=Nc1ccc(C)cc1	113%
COc1ccc2c(Cl)cc(NC(=O)Nc3c(C)cccc3C)nc2c1	43.3%
O=C(c1ccc(Cl)cc1)N1CCCCC1	95.4%
CC(=O)NC(O)C(Cl)Cl (stereo not drawn)	102%
CCC(/C=C\C(C)=O)CC	104%
CC(=O)NNC(=S)N/C=C/c1c(C)ccc([N+](=O)[O-])c1[N+](=O)[O-]	102%
CC(=O)N(CCCCCCN(C(C)=O)C(C)=O)C(C)=O	106% [100 µM]
CC(=O)NCNC(C)=O	96.7%
NNc1ncccn1	97.1%
CC12CCC3c4ccc(O)cc4CCC3C1CCC2=O (stereo not drawn)	92.3%
Nc1cc2ccccc2c(O)c1O	96.9%
CC(C)Sc1ncnc2nc[nH]c12	91.6%
Clc1cccc(Cl)c1C1CSc2ccccc2N=C1c1ccccc1 (stereo not drawn)	73.8%

System: 786-0 renal
Test: as above
Conditions: 10 µM unless noted

Compound	growth
S=C(Sc1ccc(Cl)cc1)Sc1ccc(Cl)cc1	-14.5% (active)
O=C(O)c1ccc([N+](=O)[O-])cc1S(=O)(=O)O	102%
O=C(O)CC1=CCCCC1	95.2%
O=C1C=C[C@H](O)[C@@]2(CO)O[C@@H]12	102%
NC(=O)NCCO	107%
O=C(O)C1CCCN1C(=O)OCc1ccccc1 (stereo not drawn)	106%
C=CC(C)(C)n1cc(C2=C(O)C(=O)C(c3cn(C(C)(C)C=C)c4ccccc34)=C(O)C2=O)c2ccccc21	87.8%
COC(=O)c1cccc([N+](=O)[O-])c1	104%
CCOC(=O)C(=O)CC(=O)c1ccccc1	103%
O=Cc1ccc(F)cc1	102%
CC1CC2C3CCC4=CC(=O)CCC4(C)C3CCC2(C)C1(O)C(=O)CO (stereo not drawn)	112%
CC(CC(CCC(=O)O)(c1ccccc1)c1ccccc1)N(C)C (stereo not drawn)	98.5%
Cc1ccc(S(=O)(=O)Oc2ccc3sc4c(CO)ccc(NCCN(C)C)c4c(=O)c3c2)cc1	-73.4% [100 µM] (active)
O=C(OCC1CCCO1)c1ccc([N+](=O)[O-])cc1 (stereo not drawn)	91%
Nc1c(Br)cc(O)c2c1C(=O)c1ccccc1C2=O	106%
COc1ccc(Br)c2c1C(=O)CC2	113%
CC(=O)N(C(C)=O)c1ccc(C)cc1	92.7%
CC1(C)C2CCC1(C)C1(C2)OCCS1 (stereo not drawn)	97.4%

Compound	growth
O=c1n(CC2CO2)c(=O)n(CC2CO2)n1CC1CO1 (stereo not drawn)	36.9%
O=C(O)c1c[nH]c2ccccc2c1=O	97.8%
Cc1[nH]n(-c2ccccc2)c(=O)c1C=NC(=S)C(N)=S	104%
CC(=O)N(C)N=Nc1ccc(C)cc1	99.9%
COc1ccc2c(Cl)cc(NC(=O)Nc3c(C)cccc3C)nc2c1	21%
O=C(c1ccc(Cl)cc1)N1CCCCC1	102%
CC(=O)NC(O)C(Cl)Cl (stereo not drawn)	112%
CCC(/C=C\C(C)=O)CC	101%
CCOC(=O)C(COS(C)(=O)=O)(COS(C)(=O)=O)C(=O)OCC	108%
CC(=O)NNC(=S)N/C=C/c1c(C)ccc([N+](=O)[O-])c1[N+](=O)[O-]	97.2%
CC(=O)N(CCCCCCN(C(C)=O)C(C)=O)C(C)=O	96% [100 µM]
CC(=O)NCNC(C)=O	109%
NNc1ncccn1	95.7%
CC12CCC3c4ccc(O)cc4CCC3C1CCC2=O (stereo not drawn)	94.5%
Nc1cc2ccccc2c(O)c1O	-32.2% (active)
S=c1nc(-c2ccccn2)c(-c2ccccn2)n[nH]1	98.4%
CC(C)Sc1ncnc2nc[nH]c12	101%
Clc1cccc(Cl)c1C1CSc2ccccc2N=C1c1ccccc1 (stereo not drawn)	90.6%
